In PubChem BioAssay AID1698 (The Scripps Research Institute Molecular Screening Center, 2009):
Some of the results follow. Values without a mark were called inactive. Activity calls are given as the source filed them.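 Rule for the calls: active = activation above the solvent-only control wells' mean plus 3 SD (cut at about 11% in these data); inactive = the rest.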

Biological target: Neuropeptide Y receptor type 2 (Homo sapiens) (UniProt P49146)
Experiment: human Y2 receptor agonism – cell-based, fluorescence, counter-screen for NPY-Y1 potentiator project (AID 1698);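 note: 0% = DMSO with isoproterenol and 100% = 40 nM NPY maximal response; agonism lowers cAMP so well fluorescence drops in active wells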
Conditions: HEK293 Y2-CNGC, membrane potential fluorescence, agonist mode; at 3.6 µM; hits give high values

Chain of Neuropeptide Y receptor type 2 (Homo sapiens) (P49146 whole entry, looked up): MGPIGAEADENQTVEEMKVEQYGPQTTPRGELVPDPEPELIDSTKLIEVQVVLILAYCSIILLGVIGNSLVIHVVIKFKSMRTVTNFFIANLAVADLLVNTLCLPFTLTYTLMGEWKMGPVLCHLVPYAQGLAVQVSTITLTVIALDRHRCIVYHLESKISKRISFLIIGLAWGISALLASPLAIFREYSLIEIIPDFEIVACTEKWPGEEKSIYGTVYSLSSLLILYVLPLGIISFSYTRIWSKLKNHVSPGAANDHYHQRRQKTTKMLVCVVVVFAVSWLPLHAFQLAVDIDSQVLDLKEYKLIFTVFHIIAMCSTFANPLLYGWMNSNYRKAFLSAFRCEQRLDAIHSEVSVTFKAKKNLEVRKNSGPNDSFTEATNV

Q: `Cc1nn(Cc2ccccc2Cl)c(Cl)c1C(=O)OC(C(=O)NC(N)=O)C(C)C` (configuration not stated) was tested. Which activation did it give?
A: 31.5% (active)

Q: For `CSC1=NP(=S)(SC)N(C)c2nc3n(c21)CCC3` (configuration not stated), which activation is on record?
A: 5.24%
